High-throughput results (PubChem)
G9a inh: blocks human histone lysine methyltransferase G9a | AID 504332 | G9a H3K9 monomethylation, AlphaScreen, 2 h | Q96KQ7 | Potency, µM (titrated, usually from 102 µM), hits mostly inhibitors | hit rate 8.8% among 350,000; note: nearly all actives have a fitted effect of over 75% in size
Target sequence (Q96KQ7 913-1193 limits assumed): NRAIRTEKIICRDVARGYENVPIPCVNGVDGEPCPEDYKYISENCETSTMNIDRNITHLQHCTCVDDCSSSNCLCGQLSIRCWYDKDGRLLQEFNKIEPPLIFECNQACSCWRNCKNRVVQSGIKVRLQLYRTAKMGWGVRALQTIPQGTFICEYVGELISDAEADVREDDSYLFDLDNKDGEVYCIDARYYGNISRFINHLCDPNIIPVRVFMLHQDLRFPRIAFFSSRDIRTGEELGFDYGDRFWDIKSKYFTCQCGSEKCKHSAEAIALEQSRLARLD
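Readings reflect AlphaScreen signal from monomethyl-H3K9 antibody detection. HMT at 20 nM; substrate b-H3K9 500 nM; cofactor SAM 20 uM; 2 h RT reaction; compounds tested as titrations in qHTS with 15 min preincubation.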
JMJD2A Tudor: JMJD2A Tudor domain (human) inhibition. AID 504339. O75164. AlphaScreen JMJD2A-Tudor / H3K4me3 peptide binding. hit rate 4.4% among 390,000. Potency, µM (titrated, usually from 114 µM), usual class: inhibitors; note: nearly all actives have a fitted effect of over 50% in size
HP1b chromo inh: blocks HP1-beta chromodomain binding to methylated histone tails; P83916; AlphaScreen HP1-beta / biotin-H3K9me3 peptide binding; Potency, µM (titrated, usually from 114 µM), most hits filed as inhibitors; hit rate 0.56% among 390,000; AID 540317; note: nearly all actives have a fitted effect of over 70% in size
Target sequence (P83916 whole entry, looked up): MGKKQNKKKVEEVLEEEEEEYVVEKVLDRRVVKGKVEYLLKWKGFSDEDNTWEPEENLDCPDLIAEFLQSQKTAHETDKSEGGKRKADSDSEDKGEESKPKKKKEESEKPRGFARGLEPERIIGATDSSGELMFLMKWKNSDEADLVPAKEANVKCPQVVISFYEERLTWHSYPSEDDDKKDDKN
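Compound inhibition of the preformed complex between 50 nM HP1-beta and 50 nM biotinylated H3K9me3 peptide was read by AlphaScreen. Buffer was PBS pH 7.4 with 0.01% Tween-20. Incubations ran 30 min at room temperature, with 10 ug/mL donor/acceptor beads.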
BAZ2B block: blocks human BAZ2B. Q9UIF8. AlphaScreen BAZ2B-H3K14Ac peptide displacement. Potency, µM (highest dose often 114 µM), actives largely listed as inhibitors. hit rate 4.4% among 360,000. AID 504333; note: nearly all actives have a fitted effect of over 60% in size
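Multi-concentration screen (max 110 uM) measuring displacement of acetylated histone H3 peptide from BAZ2B by AlphaScreen, using 50 nM protein, 50 nM peptide and 10 ug/mL streptavidin donor plus Ni-chelate acceptor beads.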
L3MBTL1 inh: inhibitors of human L3MBTL1; Potency, µM (titrated, usually from 57.1 µM), usual class: inhibitors; AlphaScreen L3MBTL1–H3K9me1 peptide binding; Q9Y468; hit rate 0.66% among 230,000; note: nearly all actives have a fitted effect of over 60% in size
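Read-out is AlphaScreen signal from streptavidin donor and nickel chelate acceptor beads (10 ug/mL final each) bridging L3MBTL1 (50 nM) and biotinylated K9-monomethylated H3(1-15) peptide (75 nM), after 30 min compound exposure at room temperature.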
Of the large screens only hits and unclear results are named; the others gave an inactive call; ! = not active in a repeat. Sampled rows, rich in hits. Any-hit rate of the full collection: about 11%. Calls come from the whole dose curve; as a rule, active = well fitted inhibition curve with a large enough effect; inconclusive = small, poorly fitted or top-dose-only effect; inactive = no such curve, though single readings can be large or run the other way.

Cc1ccc(-c2nnc(SCC(=O)NCCC(C)C)nc2-c2ccc(C)cc2)cc1	G9a inh inconclusive, JMJD2A Tudor inconclusive (no result: L3MBTL1 inh)
C=CCOC(=O)C1=C(C)N=c2s/c(=C3\C(=O)N(CC(=O)O)c4ccccc43)c(=O)n2C1c1ccc(OC)cc1 (centres undefined)	G9a inh 8.9µM, JMJD2A Tudor inconclusive, BAZ2B block inconclusive
COc1ccc(C(=O)NC(=S)NNC(=O)c2ccco2)cc1	none (no result: L3MBTL1 inh)
Cc1ccc(S(=O)(=O)N2CCCCC2)cc1NC(=O)CSCC(=O)O	G9a inh 50µM
S=C(Nc1ccc(Br)cc1)N1CCn2cccc2C1c1cccnc1 (centres undefined)	G9a inh inconclusive, JMJD2A Tudor inconclusive, BAZ2B block inconclusive, L3MBTL1 inh inconclusive
COc1ccc(CNC(=O)CCc2nc(-c3ccc(C)cc3)no2)c(OC)c1	none (no result: L3MBTL1 inh)
CC(C)C1Cc2c(C#N)c(N)n(C)c(=S)c2CO1 (centres undefined)	G9a inh 50µM
CN1CCc2cc(NC(=O)Nc3cccnc3)ccc21	none (no result: JMJD2A Tudor, HP1b chromo inh, BAZ2B block, L3MBTL1 inh)
Cc1ccc(C(=O)C2=C(O)C(=O)N(Cc3ccco3)C2c2ccc(N(C)C)cc2)o1 (centres undefined)	JMJD2A Tudor inconclusive, BAZ2B block 35µM (no result: G9a inh, L3MBTL1 inh)
CSc1nn(Cc2ccc(F)cc2)c(N)c1S(=O)(=O)c1ccc(Cl)cc1	none (no result: L3MBTL1 inh)
CCN(CC)CCCNC(=O)CSc1nc(-c2ccc(OC)cc2)cc(C(F)(F)F)n1	none (no result: L3MBTL1 inh)
COC(=O)c1ccccc1NC(=O)c1ccc2c(c1)CCN2S(=O)(=O)c1ccc(Cl)cc1	none (no result: L3MBTL1 inh)
CCN(Cc1ccncc1)Cc1cn[nH]c1-c1ccc(OC)cc1F	G9a inh 50.1µM
Cc1ccc2c(CC(=O)Nc3cc(C(F)(F)F)ccc3Cl)coc2c1C	JMJD2A Tudor inconclusive (no result: L3MBTL1 inh)
Cn1nnnc1Sc1ncnc2scc(-c3cccc4c3sc3ccccc34)c12	JMJD2A Tudor 40µM! (no result: G9a inh, BAZ2B block)
CC(=O)C1=C(O)C(=O)N(CO)C1c1ccccc1F (centres undefined)	G9a inh 56µM, JMJD2A Tudor inconclusive, BAZ2B block inconclusive
COc1ccc(-n2c(O)c(/C=N/NS(=O)(=O)c3cc(C)ccc3C)c3ccccc3c2=O)cc1OC	G9a inh inconclusive, JMJD2A Tudor 50.1µM, BAZ2B block 44.7µM
CCOC(=O)COc1cc(C)c(Cl)cc1C(=O)c1ccn2nc(-c3ccc(OC)cc3)cc2n1	none (no result: L3MBTL1 inh)
CCOc1cc(N)c(Cl)cc1C(=O)NCC1CN(Cc2ccc(F)cc2)CCO1 (centres undefined)	JMJD2A Tudor 50µM (no result: BAZ2B block, L3MBTL1 inh)
C/C(CC(=O)Nc1ccc(N(C)C)cc1)=N\NC(=O)Cc1csc(N)n1	G9a inh 45µM, JMJD2A Tudor inconclusive, BAZ2B block inconclusive
COc1ccc(C)cc1NC(=O)C(c1ccccc1)N1CCN(CC(=O)N2CCOCC2)CC1 (centres undefined)	G9a inh 45µM
c1ccc(CNCC2COc3ccccc3O2)cc1 (centres undefined)	none
CCC(=O)Nc1c(C)nn(-c2ccc(C)c(C)c2)c1C	G9a inh 28µM
COc1ccc(O)c(CN2CCCC(N3CCN(c4ccc(F)cc4)CC3)C2)c1 (centres undefined)	G9a inh inconclusive, BAZ2B block inconclusive
CCN(CC)c1ccc(CNc2ccc(Br)cn2)cc1	G9a inh inconclusive, JMJD2A Tudor inconclusive, BAZ2B block 22µM
CC1=C(C(=O)OCc2ccccc2)C(c2ccc3ccccc3c2)NC(=O)N1CCCC(=O)O (centres undefined)	BAZ2B block inconclusive (no result: G9a inh)
COC(=O)c1ccc(CC(=O)c2ccc(O)cc2O)o1	G9a inh 22µM, BAZ2B block 63µM
C#CCOCCOCCOCCNc1nc(N2CCN(C(=O)[C@H]([C@@H](C)CC)n3cc([C@@H](N)Cc4ccc(O)cc4)nn3)CC2)nc(N2CCN(C(=O)[C@H](CCCCN)n3cc([C@@H](N)C(C)CC)nn3)CC2)n1 (some centres undefined)	G9a inh inconclusive, JMJD2A Tudor 50µM, BAZ2B block 79µM
Cc1cccc(CN2C(=O)/C(=C\c3ccc(C(=O)NCCN4CCOCC4)cc3)Sc3ccccc32)c1	JMJD2A Tudor inconclusive, BAZ2B block inconclusive (no result: G9a inh, L3MBTL1 inh)
CCOC(=O)c1nc2cc3n(c(CC(C)C)c-2c1C)CC(C)=C3C	G9a inh 3.2µM, JMJD2A Tudor inconclusive, BAZ2B block inconclusive
O=C(CN1CCCc2ccccc21)N/N=C/c1c(O)ccc2ccccc12	G9a inh 40µM, JMJD2A Tudor inconclusive, HP1b chromo inh inconclusive
Cc1ccc(CNC(=O)c2ccc(N3CCCC3)c(NC(=O)Nc3ccc(F)c(Cl)c3)c2)cc1	none (no result: L3MBTL1 inh)
CCOC(=O)C1CCN(C/C=C/c2ccccc2[N+](=O)[O-])CC1	JMJD2A Tudor 2.24µM, BAZ2B block inconclusive (no result: G9a inh)
CSc1nnc(-c2ccccc2Cl)n1N	none (no result: L3MBTL1 inh)
Cc1cc(/C=C2/C(=N)N3C(=NC2=O)SN=C3S(C)(=O)=O)c(C)n1-c1ccc(F)cc1	G9a inh 40µM (no result: BAZ2B block, L3MBTL1 inh)
CN(C)c1ccc(/C=C/c2nc3ccccc3c(=O)[nH]2)cc1	none (no result: L3MBTL1 inh)
CSc1ncc(C(=O)Nc2ccccc2F)c(-c2ccccc2)n1	none (no result: L3MBTL1 inh)
O=C(Nc1c(C(=O)O)[nH]c2ccccc12)c1cccc(C(F)(F)F)c1	G9a inh inconclusive, HP1b chromo inh inconclusive
COc1ccc(C(=O)[C@H]2[C@H]3C(=O)N(c4ccccc4)C(=O)[C@H]3C3C=CC=NN32)cc1 (some centres undefined)	G9a inh inconclusive, JMJD2A Tudor inconclusive (no result: L3MBTL1 inh)
O=C(O)/C=C/C(=O)NCc1cn(-c2ccccc2)nc1-c1cccc(Br)c1	G9a inh 35µM (no result: L3MBTL1 inh)
Cc1cc(SCC(=O)N/N=C/c2ccc(O)c(O)c2)nc2ccccc12	JMJD2A Tudor inconclusive, HP1b chromo inh inconclusive, BAZ2B block 45µM, L3MBTL1 inh inconclusive (no result: G9a inh)
COc1ccc(-c2[nH]ncc2CN(C)C(C)c2ccncn2)c(F)c1 (centres undefined)	none (no result: G9a inh)
N#Cc1ccccc1OCC(=O)N1CCN(c2ccccc2)CC1	none (no result: L3MBTL1 inh)
CCOC(=O)c1cc(-c2ccc(OC)cc2)n(CCC(=O)Nc2ccccc2OC)c1C	JMJD2A Tudor 28µM, BAZ2B block 79µM (no result: L3MBTL1 inh)
COCCn1c(C)cc(C(=O)CSc2nc(C)c(C)c(C)n2)c1C	G9a inh 28µM, JMJD2A Tudor inconclusive, BAZ2B block inconclusive (no result: L3MBTL1 inh)
Cc1c(C(=O)N2CCC(C(=O)Nc3ccc(F)cc3)CC2)sc2nc[nH]c(=O)c12	none (no result: L3MBTL1 inh)
CCOc1ccc2nc(NC(=O)CN3CCN(CC)CC3)sc2c1	G9a inh 45µM
CCOC(=O)CCn1c(=O)c2cccn2c2cccnc21	none (no result: L3MBTL1 inh)
Cc1cccc2c1-c1sc(C(=O)Nc3ccccc3N3CCN(C)CC3)cc1CO2	JMJD2A Tudor inconclusive, BAZ2B block 45µM (no result: G9a inh, L3MBTL1 inh)
Cc1ccc(C)c(NC(=O)C(Sc2cccc[n+]2[O-])c2ccccc2)c1 (centres undefined)	G9a inh 45µM
O=C(O)CC1NCCc2ccccc21 (centres undefined)	none
CCN(CCO)C1CC(=O)N(c2ccccc2C)C1=O (centres undefined)	G9a inh 4µM, JMJD2A Tudor 40µM
COc1ccccc1NC(=O)CSC(N)=O	G9a inh 35µM, JMJD2A Tudor inconclusive (no result: L3MBTL1 inh)
Cc1ccc(Cn2cc(CCC(=O)O)c3ccccc32)cc1	G9a inh 45µM (no result: L3MBTL1 inh)
NC(Cc1cccc(-c2ccccc2CP(=O)(O)O)c1)C(=O)O (centres undefined)	G9a inh 9.5µM! (no result: JMJD2A Tudor, HP1b chromo inh, BAZ2B block, L3MBTL1 inh)
CN(CC(=O)Nc1ccc(F)cc1)CC(=O)N1CCc2ccccc21	G9a inh 56.2µM
